Results filed as inconclusive are left out. A number with no mark means an inactive call. The source made the active and inactive calls. Calls follow the shape of the dose curve; as a rule, active = well fitted activation curve with a large enough effect in the main read-out, with a control signal flat (not every such curve was filed as active); inconclusive = small, poorly fitted or top-dose-only effect, or effect the other way, or a change in a side signal; inactive = flat fitted curve, though single readings scatter.

Chain of 3',5'-cyclic-AMP phosphodiesterase 4B (Homo sapiens) (Q07343 whole entry, looked up): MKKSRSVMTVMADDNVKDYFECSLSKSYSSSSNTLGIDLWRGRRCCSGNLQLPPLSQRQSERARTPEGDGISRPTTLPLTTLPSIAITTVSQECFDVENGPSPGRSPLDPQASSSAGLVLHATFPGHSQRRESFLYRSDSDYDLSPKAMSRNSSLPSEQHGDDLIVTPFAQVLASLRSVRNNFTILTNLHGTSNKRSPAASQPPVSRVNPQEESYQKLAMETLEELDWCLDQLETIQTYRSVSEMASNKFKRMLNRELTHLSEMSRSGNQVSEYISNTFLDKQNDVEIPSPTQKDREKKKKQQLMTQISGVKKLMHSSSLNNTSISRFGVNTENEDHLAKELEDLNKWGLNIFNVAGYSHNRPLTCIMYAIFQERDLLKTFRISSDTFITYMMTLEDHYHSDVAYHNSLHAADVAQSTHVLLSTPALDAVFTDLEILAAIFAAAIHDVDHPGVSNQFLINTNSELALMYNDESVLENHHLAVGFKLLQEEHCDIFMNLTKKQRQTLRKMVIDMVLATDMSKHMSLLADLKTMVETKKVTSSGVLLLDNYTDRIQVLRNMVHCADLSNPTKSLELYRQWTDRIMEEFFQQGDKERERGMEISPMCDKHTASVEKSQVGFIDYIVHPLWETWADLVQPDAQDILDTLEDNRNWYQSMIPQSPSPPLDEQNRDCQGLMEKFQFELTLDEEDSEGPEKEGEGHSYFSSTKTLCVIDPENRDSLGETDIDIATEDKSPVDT

The assay concerns the target 3',5'-cyclic-AMP phosphodiesterase 4B (Homo sapiens) (UniProt Q07343). The experiment in a line: qHTS Assay for Inhibitors of PDE-IV (AID 607). Also: % of control where 0% means no effect. As to conditions: HEK293 ACTOne CNG channel cells, membrane potential fluorescence; series mostly up to 22.9 µM; activation (PDE inhibition): at the top concentration. An excerpt:
NIH Chemical Genomics Center [NCGC]
NIH Molecular Libraries Screening Centers Network [MLSCN]
The cyclic nucleotide phosphodiesterases (PDEs) are proteins that catalyze hydrolysis of 3', 5'-cyclic nucleotides, such as cyclic adenosine monophosphate (cAMP) and cyclic guanosine monophosphate (cGMP), to their corresponding 5'-nucleotide monophosphates. These enzymes play an important role in controlling cellular concentrations of cyclic nucleotides and have a central role in a variety of intracellular signaling events. cAMP PDEs are emerging as a promising class of drug targets in asthma and cardiovascular disease therapeutic areas.
There are no commercially available cell-based screening assays for PDE inhibitors: currently biochemical assays are done using pure substrates (cAMP or cGMP) and purified recombinant PDE enzymes. As with other biochemical screens on intracellular targets, false positives and false negatives may result from issues involving cell membrane permeability, cellular metabolism, and the like.
Here we report the development of a cell-based screening assay for cAMP phosphodiesterase (PDE) inhibitors. The assay is based on the BD ACTOne# technology (BD Biosciences) which utilizes a modified cyclic nucleotide-gated channel (CNG) to monitor intracellular cAMP changes in live cells. The CNG channel is localized on the plasma membrane, and opens when the intracellular cAMP level increases, resulting in ion flux and cell membrane depolarization. The influx of cations through the CNG channel can be quantified using membrane potential (MP) dyes. We modified the BD ACTOne technology to allow the detection of PDE inhibitors, and performed an inhibitor screen for PDE-IV, which is expressed endogenously in HEK293 cells. We optimized this assay in homogeneous 1536-well plate assay format for high throughput screening.
NCGC Assay Protocol Summary:
The medium contained 10% FBS (Invitrogen), 2 mM L-glutamine, and 250 ug/ml G418 (Cellgro) and 1 ug/ml puromycin (Clontech). ACTOneTM parental cells (BD Biosciences) were maintained in the same medium without puromycin.
The activity of the CNG channel was measured by BD ACTOneTM membrane potential dye kit (BD Biosciences). Forskolin, a positive control for cAMP activation and RO 20-1724, a PDE inhibitor, were both purchased from Sigma and solublized in DMSO.
Sequence,Parameter,Value,Description
1,Reagent,3 uL,1000 cells/well 1536 TC treated Black plate
3,Compound,0.5 uL,Kalypsys dispense RO 20-1724 100 uM final [A]
4,Reagent,3 uL,BD membrane potential dye
6,Compound,23 nL,Final concentration was 0.7nM to 22.9uM
8,Detector,EX 535 / EM 590 [B],Envision
Footnotes: [A] The stock 2 mM RO 20-1724 PDE inhibitor was made in 10 % DMSO. Parental cell line received 10 uM forskolin + 100 uM RO. [B] Envsion settings: Bottom Excitation 535/20 nm top emission 590/20, gain of 150 and 5 flashes per well.
Keywords: PDE, PDE-IV, cytotoxicity, flourescence, MLSMR, MLSCN, NIH Roadmap, qHTS, NCGC
`CC(C)(C(=O)c1cccnc1)c1cccnc1`: the “activation (PDE inhibition)” value is 15.2%.
The same measure, in the same setting: in the case of `C[C@@H](CN(C)C)CN1c2ccccc2Sc2ccccc21` it was 12.8%; in that of `C[C@@H]1C(=O)NC2=Nc3cccc(Cl)c3CN21`, 8.29%.
As for `Oc1ccc(O)cc1`, the “activation (PDE inhibition)” value is -11.8%.
As for `NC(=NCCCCCCN=C(N)/N=C(\N)Nc1ccc(Cl)cc1)/N=C(\N)Nc1ccc(Cl)cc1`, the “activation (PDE inhibition)” value was -7.25%.
Take `Nc1nc2ncc(CNc3ccc(C(=O)N[C@@H](CCC(=O)O)C(=O)O)cc3)nc2c(=O)[nH]1`: the “activation (PDE inhibition)” value was 0.319%.
Still for that read-out and setting: in the case of `CCN1CCC[C@H]1CNC(=O)c1c(OC)ccc(Br)c1OC` it was 4.02%; in that of `CCN(CC)C(=O)N1CCN(C)CC1`, -10.2%.
`COc1cc(NS(C)(=O)=O)ccc1Nc1c2ccccc2nc2ccccc12`: the “activation (PDE inhibition)” value is -2.78%.
In the case of `C1CCc2nnnn2CC1`, the compound was classed as inactive.
`OC(CCN1CCCCC1)(c1ccccc1)c1ccccc1`: the “activation (PDE inhibition)” value is 7.73%.
As to `C[N+]1(CCCCC[N+]2(C)CCCC2)CCCC1`, the result was inactive.
Consider `CC(C)NC[C@@H](O)COc1cccc2ccccc12`, for which the call was inactive.
For `CCCn1c(=O)[nH]c(=O)c2[nH]cnc21`, the “activation (PDE inhibition)” value was 0.891%.
As to `CC(=O)c1ccc2c(c1)N(CCCN1CCC(CCO)CC1)c1ccccc1S2`, the “activation (PDE inhibition)” value was 17.7%.
Turning to `Cc1cc(=O)n(-c2ccccc2)n1C`, the “activation (PDE inhibition)” value was 3.69%.
The same measure, in the same setting: in the case of `CC(=O)N(O)CCCCCNC(=O)CCC(=O)N(O)CCCCCNC(=O)CCC(=O)N(O)CCCCCN` it was -5.35%.
With `Nc1cc(Cl)c(NC2=NCCN2)c(Cl)c1`, the “activation (PDE inhibition)” value was -4.42%.
As to `O=C1CCC(c2ccc(-n3ccnc3)cc2)=NN1`, the “activation (PDE inhibition)” value is -13.4%.
Regarding `C=C(CC)C(=O)c1ccc(OCC(=O)O)c(Cl)c1Cl`, the “activation (PDE inhibition)” value was 3.18%.
For `CN(C(=O)CN(CCO)CC(=O)N(C)C(C)(C)Cc1ccccc1)C(C)(C)Cc1ccccc1`, the “activation (PDE inhibition)” value is -6.47%.
With `COc1cccc2c1C(=O)c1c(O)c3c(c(O)c1C2=O)C[C@@](O)(C(C)=O)C[C@@H]3O[C@H]1C[C@H](N)[C@H](O)[C@H](C)O1`, the “activation (PDE inhibition)” value is 0.918%.
The same measure, in the same setting: under `C[C@H]1[C@H](NC(=O)/C(=N/OC(C)(C)C(=O)O)c2csc(N)n2)C(=O)N1S(=O)(=O)O` (stereo in doubt) stands 1.34%; under `CC(O)(P(=O)(O)O)P(=O)(O)O`, -5.45%.
For `CN1CCN(C(c2ccccc2)c2ccccc2)CC1`, the “activation (PDE inhibition)” value is 20.3%.
With `CC(C)(Oc1ccc(Cl)cc1)C(=O)O`, the compound was classed as inactive.
The same measure, in the same setting: under `CNCCC=C1c2ccccc2CCc2ccccc21` stands “inactive”.
`Cc1cc(N)c2cc(NC(=O)Nc3ccc4nc(C)cc(N)c4c3)ccc2n1`: the “activation (PDE inhibition)” value was 7.85%.
`O=C1c2ccccc2C(=O)C1c1ccccc1`: the “activation (PDE inhibition)” value was -20.6%.
Consider `CC(C)COC(=O)OCN1C(=O)CN(CCN2CC(=O)N(COC(=O)OCC(C)C)C(=O)C2)CC1=O`, for which the “activation (PDE inhibition)” value is 0.335%.
Still for that read-out and setting: under `N[C@@H](Cc1cnc[nH]1)C(=O)O` stands -10.4%; under `Cc1c(N(C)CS(=O)(=O)O)c(=O)n(-c2ccccc2)n1C`, -5.95%; under `O=C(COc1ccc(Cl)cc1)N1CCN(Cc2ccc3c(c2)OCO3)CC1`, -0.21%.
Same read-out and setting: under `CN1CCC(=C2c3ccccc3Sc3ccccc32)CC1` stands 8.77%.
As for `CCCCOc1ccc(OCCCN2CCOCC2)cc1`, the “activation (PDE inhibition)” value was 12.3%.
`Oc1cc(O)c2c(c1)O[C@H](c1ccc(O)c(O)c1)[C@H](O)C2`: the call was inactive.
As for `CC(C)N=C(N)/N=C(\N)Nc1ccc(Cl)cc1`, the “activation (PDE inhibition)” value is 8.46%.
As to `COc1c(C)c2c(c(O)c1C/C=C(\C)CCC(=O)O)C(=O)OC2`, the outcome was inactive.
For the compound `CCn1cc(C(=O)O)c(=O)c2cnc(N3CCCC3)nc21`, the “activation (PDE inhibition)” value was 19.8%.
For `O=C(OCCOCCO)c1ccccc1Nc1cccc(C(F)(F)F)c1`, the “activation (PDE inhibition)” value is -3.43%.

Source of the values: PubChem BioAssay (NCATS).
